Only some compounds are listed: those with a hit (about 27% of all), similar ones and a draw of the others.
CYP2C9 inhib – human CYP2C9 inhibition. inhibition, % at 5 µM. 20% of 96,000 active. CYP2C9 Supersomes, luciferin-H conversion, luminescence. P11712;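 active means blocking of liver enzyme CYP2C9 beyond about 50% at 5 µM, limit read from the data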
CYP2C19 inhib – human CYP2C19 inhibition. CYP2C19 Supersomes, luciferin-H EGE luminescence, 30 min. P33261. AID 778. inhibition, % at 5 µM. 21% of 96,000 active;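 active means CYP2C19 inhibition above a set limit at 5 µM in the primary screen, cut at about 50% in these data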;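 further: plate controls were negative control wells for no effect and 2.5 mM tranylcypromine positive control for full effect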
sEH act – increases human soluble epoxide hydrolase activity. 0.04% of 91,000 active. activation, % at 2 µM. P34913. AID 717. purified human sEH enzymatic activity, activator screen; in the data active means activation above about 37%
CYP2C19 activ – cytochrome P450 2C19 (human) activation. P33261. recombinant CYP2C19, luciferin-H EGE luminescence; active compounds read high; 0 = fully inhibited enzyme, 1 = untreated enzyme. activation factor at 5 µM. 96,000 tested, under 10 active. AID 1025;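 active means activation factor of at least 2 at 5 µM in the primary screen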;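 further: 0 = wells with 2.5 mM tranylcypromine and 1 = vehicle-only wells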
sEH inh – soluble epoxide hydrolase (human) inhibition; 0.34% of 91,000 active; inhibition, % at 2 µM; recombinant human sEH enzymatic activity assay; P34913; in the data active means inhibition above about 80%
CYP2C9 act – activators of human CYP2C9; P11712; recombinant CYP2C9, luciferin-H conversion, luminescence; active compounds read high; factor 1 = untreated enzyme, 0 = blocked; activation factor at 5 µM; 1.4% of 96,000 active;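 active means activation factor of 2 or more for CYP2C9 at a 5 µM dose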;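 further: 0 = sulfaphenazole-blocked wells and 1 = vehicle-only wells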
Numbers without * were called inactive.

`O=C(Nc1ccn(Cc2c(F)c(F)c(F)c(F)c2F)n1)c1cccc(Cn2cc([N+](=O)[O-])cn2)c1` gave CYP2C9 inhib 27, CYP2C19 inhib 30, sEH act -30, CYP2C19 activ 0.7, sEH inh 31 and CYP2C9 act 0.7.
`COc1ccc(-c2cc(C(F)(F)F)n3nc(C(=O)NCc4ccco4)cc3n2)cc1` gave CYP2C9 inhib 15, CYP2C19 inhib 33, CYP2C19 activ 0.7 and CYP2C9 act 0.8.
Screening Cc1cccc(CSC2=NCCN2C(=O)C2CC2)c1 returned CYP2C9 inhib 28, CYP2C19 inhib 80*, sEH act 1, CYP2C19 activ 0.2, sEH inh 2 and CYP2C9 act 0.7.
COc1cc(C2N=C(c3ccccc3)NO2)cc(Br)c1O (stereo not drawn) was read as CYP2C9 inhib -7, CYP2C19 inhib 87*, sEH act -4, CYP2C19 activ 0.1, sEH inh 5 and CYP2C9 act 1.1.
O=C(COC(=O)c1cccc(S(=O)(=O)N2CCOCC2)c1)Nc1nc(-c2ccccc2Cl)cs1 was read as CYP2C9 inhib 74*, CYP2C19 inhib 67*, sEH act 3, CYP2C19 activ 0.3, sEH inh -1 and CYP2C9 act 0.3.
`Cn1c(C(=O)N2CCCc3ccccc32)cc2c(=O)n3ccccc3nc21` gave CYP2C9 inhib 65*, CYP2C19 inhib 38, sEH act 14, CYP2C19 activ 0.6, sEH inh -14 and CYP2C9 act 0.4.
`COc1ccccc1-n1c(CNc2c(C)cccc2C)nnc1SCC(=O)N1CCOCC1` gave CYP2C9 inhib -5, CYP2C19 inhib 1, sEH act -2, CYP2C19 activ 1, sEH inh 2 and CYP2C9 act 1.1.
`CNC(=O)/C(=C\c1ccc([N+](=O)[O-])cc1)NC(C)=O` gave CYP2C9 inhib 1, CYP2C19 inhib -11, sEH act -11, CYP2C19 activ 1.1, sEH inh 13 and CYP2C9 act 1.
For COc1cccc(OCCCCSc2ncccn2)c1 the results were CYP2C9 inhib 20, CYP2C19 inhib 20, sEH act 12, CYP2C19 activ 0.8, sEH inh -12 and CYP2C9 act 0.8.
Screening COc1cccc(/C(O)=C2/C(=O)C(=O)N(CCCN(C)C)C2c2cccc(Cl)c2)c1 (stereo not drawn) returned CYP2C9 inhib -17, CYP2C19 inhib -27, CYP2C19 activ 1.3 and CYP2C9 act 1.2.
O=C(O)CCc1ccc(-c2ccccc2)n1CC1CCCO1 (stereo not drawn) was read as CYP2C9 inhib 3, CYP2C19 inhib 64*, sEH act 2, CYP2C19 activ 0.4, sEH inh 1 and CYP2C9 act 1.
For O=C(COC(=O)c1ccc2ccccc2n1)Nc1ncc(C(F)(F)F)cc1Cl the results were CYP2C9 inhib 51*, CYP2C19 inhib 58*, sEH act -10, CYP2C19 activ 0.4, sEH inh 10 and CYP2C9 act 0.5.
Screening O=c1ccn(-c2cccc(C(F)(F)F)c2)nc1-c1ccn(-c2ccccc2)n1 returned CYP2C9 inhib 80*, CYP2C19 inhib 36, sEH act 10, CYP2C19 activ 0.6, sEH inh -8 and CYP2C9 act 0.2.
CCCn1c(NCc2cccc(OC)c2OC)nc2ccccc21 was read as CYP2C9 inhib -1, CYP2C19 inhib 23, sEH act 1, CYP2C19 activ 0.8, sEH inh -2 and CYP2C9 act 1.
Screening O=C1C=C(NCc2ccccc2)C2(CCCCC2)O1 returned CYP2C9 inhib 12, CYP2C19 inhib 70*, sEH act 10, CYP2C19 activ 0.3, sEH inh -12 and CYP2C9 act 0.9.
Screening Cc1cc(C(=O)Nc2ccccc2C(F)(F)F)no1 returned CYP2C9 inhib 2, CYP2C19 inhib -6, sEH act -18, CYP2C19 activ 1.1, sEH inh 18 and CYP2C9 act 1.
`Cc1cc(C(=O)CN2C(=O)NC(c3ccccc3)(c3ccccc3)C2=O)c(C)n1Cc1ccccc1` gave CYP2C9 inhib 70*, CYP2C19 inhib 29, sEH act 4, CYP2C19 activ 0.7, sEH inh -2 and CYP2C9 act 0.3.
COc1cccc(NC(=O)CSc2nnc(-c3ccc(C)cc3)o2)c1 was read as CYP2C9 inhib 7, CYP2C19 inhib -16, CYP2C19 activ 1.2 and CYP2C9 act 0.9.
`CCc1ccc(CCC(=O)Nc2ccc(C)c(C)c2)o1` gave CYP2C9 inhib 14, CYP2C19 inhib 51*, CYP2C19 activ 0.5 and CYP2C9 act 0.9.

Bioassay records as filed in PubChem BioAssay.
